# Measured values published in PubChem BioAssay AID1069 (NMMLSC, 2008).
# Activity calls are given as the source filed them.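 The calls were made as follows: active = high combined rank on largest and smallest cell-count-weighted shift across three tests, rank score above 45, floors 50 and 25 (some results past the limit were not filed as active); inactive = the rest.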
# Assay: LNCaP granularity increase inducers, single-point recheck – cell-based, side scatter shift, flow cytometry, confirmation (AID 1069);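 also: LNCaP human prostate cancer cells in low-serum medium with charcoal-stripped FBS; percent of cells with raised granularity gated so DMSO controls show 10%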
# Conditions: LNCaP differentiation, 4 d, stronger effect = higher value
SMILES,side scatter shift (at 100 µM),"side scatter shift (side scatter shift, at 10 µM)"
CCOC(=O)N1CCC(NC(=O)c2cc3c(-c4cccc(OC)c4)nn(C)c3s2)CC1,7.7% (inactive),2.35%
CCN1CCCC1CNC(=O)C1CCN(Cc2nc(-c3cccc(Br)c3)oc2C)CC1 (stereo not drawn),6.3% (active),60.2%
CCOC(=O)C1=C(C)Nc2nc(SC)nn2C1c1ccc(C(=O)OC)cc1 (stereo not drawn),7.7% (inactive),7.15%
N=c1c(C(=O)NC2CCCC2)cc2c(=O)n3ccccc3nc2n1C1CCCC1,16.7% (inactive),7.85%
O=C(Cc1ccc(-n2cccc2)cc1)NCc1cccs1,28.8% (inactive),13.2%
O=S1(=O)C=C(Sc2nc3ccccc3s2)c2ccccc21,7.7% (inactive),17.9%
CC(C)Cc1nc2oc3c(N4CCN(CCO)CC4)ncnc3c2c2c1CCCC2,33.3% (inactive),5.25%
Cc1cccc(-c2nsc(SCC(=O)Nc3nccs3)n2)c1,68.1% (active),6.2%
Cc1oc(-c2cccc(Cl)c2)nc1CN1CCC(C(=O)NCCCN2CCCC2=O)CC1,15.1% (inactive),2.65%
Cc1ccc(-c2noc(CCC(=O)NCCCN3CCN(c4ccc(F)cc4)CC3)n2)cc1,0% (inactive),17.4%
Cc1oc(-c2ccc(Cl)cc2)nc1CN1CCCC(C(=O)NCc2ccccn2)C1 (stereo not drawn),26.5% (inactive),6.45%
Cc1ccccc1-c1nc(CN2CCC(C(=O)N3CCC(C(N)=O)CC3)CC2)c(C)o1,12% (inactive),10.9%
Cn1c(C(=O)NCCCN2CCN(c3ccccc3F)CC2)cc2c(=O)n(C)c3ccccc3c21,20% (inactive),7.65%
CCc1ccc(-c2nc(CN3CCC(C(=O)N4CCN(c5ccccc5)CC4)CC3)c(C)o2)cc1,44.4% (inactive),19.8%
N#C/C(=C\c1ccc(O)c(O)c1)C(=O)NCCCc1ccccc1,28.9% (inactive),7.05%
COc1ccc(CC(=O)Nc2ccc(-c3nnc(-c4ccc(C)cc4)o3)cc2)cc1,33.3% (inactive),6.65%
CCN1CCN(CCNC(=O)C2CCCN(Cc3nc(-c4cccc(Cl)c4)oc3C)C2)CC1 (stereo not drawn),14.3% (inactive),32.2%
CCn1c(=O)cc(SCC(=O)N2CCN(C3CCCCC3)CC2)c2ccccc21,16.7% (inactive),6.55%
O=C(CCCCCn1c(=O)[nH]c2ccccc2c1=O)NCCCN1CCN(c2ccccc2F)CC1,27.8% (inactive),3%
O=C(CN1CCN(Cc2ccc3c(c2)OCO3)CC1)N1CCc2[nH]c3ccc(F)cc3c2C1,20.8% (inactive),7.3%
CCOC(=O)c1c(C)n(C)c2ccc(OCC(O)CNC(CC)CO)cc12 (stereo not drawn),58.6% (active),3.3%
Cn1c(=O)cc(OCC(=O)NCCCN2CCN(c3cccc(Cl)c3)CC2)c2ccccc21,20% (inactive),8.2%
CCCNC(=O)C1CN(S(=O)(=O)c2ccccc2)CCN1S(=O)(=O)c1ccccc1 (stereo not drawn),13.3% (inactive),8%
CCN(CC)CCNC(=O)c1ccc(N2CCCCC2)c(NS(=O)(=O)c2ccc(C)cc2)c1,17.6% (inactive),38.6%
COc1ccc(N2CCN(c3oc(COc4ccccc4Cl)nc3C#N)CC2)cc1,24.8% (inactive),9.2%
CCCOc1ccccc1C1CC(=O)Nc2cc3c(cc21)OCO3 (stereo not drawn),16.7% (inactive),22.1%
COc1ccc(S(=O)(=O)CCC(=O)O)cc1,16.3% (inactive),7.3%

SMILES,side scatter shift (at 100 µM),"side scatter shift (side scatter shift, at 10 µM)"
Cc1sc(CO)c(Sc2ccccc2)c1C(=O)O,3.4% (inactive),2.85%
COCCNC(=O)CC(NS(=O)(=O)c1ccc(NC(C)=O)cc1)C(C)C (stereo not drawn),6.3% (inactive),9.45%
CC1CCCCN1CCNC(=O)c1cc2c(-c3ccccc3F)nn(C)c2s1 (stereo not drawn),42.4% (inactive),19.9%
O=C(NCCCN1CCOCC1)c1cc2c(s1)CSC2,13.1% (inactive),9.2%
Cc1oc(-c2ccc(Cl)cc2)nc1CN1CCC(C(=O)N2CCc3ccccc3C2)CC1,44.4% (inactive),17%
Cc1ccc(Cn2c(C(=O)NCCCN3CCOCC3)cc3sccc32)cc1,20.1% (inactive),10.8%
Cc1cc2c(=O)n(CC(=O)N3CCN(c4ccccc4)CC3)cnc2s1,30.4% (inactive),5.8%
Cc1ccc(C)c(N2CCN(CCCNC(=O)Cn3cc4c(n3)CCCCC4)CC2)c1,0% (inactive),7.55%
Cc1nc2nc(C)c(CCC(=O)NCCCN3CCN(c4cccc(Cl)c4)CC3)c(C)n2n1,27.9% (inactive),7.4%
CCCCC(=O)NCCc1ccc(S(N)(=O)=O)cc1,12.6% (inactive),11.9%
COc1ccc(CCN2CCC(Nc3nc4ccccc4n3Cc3ccc(F)cc3)CC2)cc1,0% (active),35.3%
COc1cc(C(=O)NCc2nnc(SCC(=O)NCc3ccccc3)o2)cc(OC)c1OC,9.6% (inactive),7.7%
Cc1cccc(-c2nc(CN3CCCC(C(=O)NC4CCCC4)C3)c(C)o2)c1 (stereo not drawn),13.8% (inactive),8.5%
COc1ccc(CCNC(=O)C2CCCN(Cc3nc(-c4ccccc4C)oc3C)C2)cc1OC (stereo not drawn),25% (inactive),5.4%
CC1=C(n2nnc3ccccc32)C(c2ccccc2)C(C#N)=C(N)O1 (stereo not drawn),26% (inactive),6.4%
Cc1cc(C)nc(N2CCC(C(=O)Nc3ccc(Oc4ccccc4)cc3)CC2)n1,44.1% (inactive),3.05%
Cc1cc(C)n2nc(SCC(=O)Nc3ccc(F)cc3)nc2n1,4% (inactive),2.8%
Cc1ccccc1-c1nc(CN2CCC(C(=O)NCCCN3CC(C)CC(C)C3)CC2)c(C)o1 (stereo not drawn),54.5% (active),78.4%
CCCOc1ccc2nc(NC(=O)OC)[nH]c2c1,8.3% (inactive),2.95%
Nc1cccc2cnccc12,4.1% (inactive),6.95%
O=C(CSc1c[nH]c2ccccc12)N1CCOCC1,11.4% (inactive),4.25%
COc1ccc(C(CC(=O)O)NC(=O)Cc2ccccc2)cc1 (stereo not drawn),2.7% (inactive),3.1%
CSc1nc2ccc(Nc3nc(N4CCOCC4)nc(N4CCOCC4)n3)cc2s1,14.6% (inactive),5.1%
CCN1CCN(c2cc(C)c3cc(NC(=O)c4ccc(Br)o4)ccc3n2)CC1,2.8% (active),32.8%
Cn1c(C(=O)NCCCN2CCN(c3cccc(Cl)c3)CC2)cc2c(=O)n(C)c3ccccc3c21,69.6% (active),5.45%
O=C(CCNC(=O)Cn1ccc2ccccc2c1=O)NCCCN1CCN(c2ccccc2F)CC1,35.7% (inactive),6.15%
COc1ccc(N2CCN(CCCNC(=O)C3CCCN(S(=O)(=O)c4cnc[nH]4)C3)CC2)cc1 (stereo not drawn),32.3% (inactive),4.05%

SMILES,side scatter shift (at 100 µM),"side scatter shift (side scatter shift, at 10 µM)"
c1ccc(OCCCn2nnc(-c3cccnc3)n2)cc1,15.4% (inactive),3.1%
COc1ccc(CCn2c(=N)c(C(=O)NCc3ccco3)cc3c(=O)n4ccccc4nc32)cc1,59.4% (inactive),4.85%
Cc1cc(NC(=O)c2noc3c2CCc2ccccc2-3)n(-c2ccccc2)n1,21.9% (inactive),12.4%
COC(=O)c1ccccc1S(=O)(=O)N(Cc1cc2cc3c(cc2[nH]c1=O)OCO3)C1CCCCC1,50% (inactive),8.05%
Cc1cc(O)c(-c2cc(C(=O)Nc3ccc(S(=O)(=O)N4CCOCC4)cc3)[nH]n2)cc1C,5.6% (inactive),9.8%
Cc1oc(-c2cccc(Cl)c2)nc1CN1CCC(C(=O)NCC2CCCO2)CC1 (stereo not drawn),33.9% (inactive),8.8%
CN1CCN(c2cc3c(c4c2[nH]c2ccccc24)C(=O)CC(C)(C)C3)CC1,16.1% (active),56.2%
O=C(Nc1nc(-c2ccccc2)cs1)C1CCCCN1S(=O)(=O)c1ccccc1 (stereo not drawn),0.4% (inactive),4.75%
CCn1c(=S)ccc2ccc(OC)cc21,12.9% (inactive),1.95%
Cc1oc(-c2ccccc2F)nc1CN1CCC(C(=O)NCc2ccco2)CC1,23.3% (inactive),3%
O=c1cc(-c2ccccc2)[nH]c2ccccc12,22.2% (inactive),9.15%
Cc1oc(-c2ccccc2F)nc1CN1CCC(C(=O)NCCC2=CCCCC2)CC1,29.4% (inactive),17.8%
Cn1c(=O)cc(SCC(=O)NCCCN2CCN(c3ccc(F)cc3)CC2)c2ccccc21,46.7% (inactive),8.35%
CCOc1ccccc1NC(=O)CCC(=O)O,6.7% (inactive),6.85%
Cc1cc(N2CCC(N(C)C3CCCC3)CC2)nc2cc(O)ccc12,65.4% (inactive),22.5%
Cc1ccccc1CN1CCN(CC(=O)NCCCN2CCN(c3ccc(F)cc3)CC2)C1=O,3.3% (inactive),5.15%
CCn1c(=O)cc(SCC(=O)NCCCN2CCN(c3ccccc3F)CC2)c2ccccc21,0% (active),33.5%
CCOC(=O)c1sc2ncnc(N3CCN(c4ccc(OC)cc4)CC3)c2c1C,25% (inactive),9.55%
COc1ccc(S(=O)(=O)Nc2ccc(F)c(Cl)c2)cc1OC,44.4% (inactive),6.75%
O=C(CCN1C(=O)COc2ccccc21)NCCCN1CCN(c2ccccc2F)CC1,21% (inactive),4.4%
CCN1CCCC1CNC(=O)c1cc2c(-c3ccc(Cl)cc3)nn(C)c2s1 (stereo not drawn),35.7% (active),56.7%
CCn1c(=O)cc(SCC(=O)NCCN2CCN(Cc3ccccc3)CC2)c2ccccc21,70.2% (active),6.85%
COCCn1c(=O)[nH]c2cc(C(=O)NCCCN3CCN(c4ccc(F)cc4)CC3)ccc2c1=O,37.9% (inactive),6.5%
Cc1ccnc(NC(=O)CCC(=O)N(CC(=O)NC2CCCCC2)c2cccc(C)c2C)c1,11.1% (inactive),6.85%
COc1ccc(C)cc1NC(=O)CCC(=O)Nc1ccc2nc(N3CCN(C)CC3)cc(C)c2c1,10.5% (inactive),13.4%
